# The supplement of paper PMC9262897, “Low-cost anti-mycobacterial drug discovery using engineered E. coli” (Nature Communications, 2022)
# Structures can show the parent of a compound that is named as a salt. ± gives the standard deviation of the averaged measurements.
# Tests used:
# Experiment in all cases: growth (OD600 after 10 h); higher = more growth (less inhibition)
# [1] = tested on: E. coli TESEC Alr+ wild-type control; conditions: compound 0.1 mM; raw OD600 reference: median of DMSO wells 0.241, cell-free background 0.041
# Experimental: (§1)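 TESEC Mtb Alr E. coli, or the Alr+ wild-type control, in 384-well plates with Prestwick library compounds at 0.1 mM and 1% DMSO, across arabinose induction levels of 1E3 to 1E7 nM. Growth is read as OD600 after 10 h at 37 °C in triplicate biological replicates.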
# E. coli TESEC Mtb Alr [2] = conditions: compound 0.1 mM
# Experimental: as §1
# E. coli TESEC Mtb Asd = conditions: compound 0.1 mM
# Experimental: (§2)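 TESEC E. coli strains in which the native enzyme is deleted and replaced by arabinose-inducible Mtb Asd, DapB, CysH or TrpD, each grown in its selective medium. Strains were screened against the Prestwick library at 0.1 mM and 1% DMSO in 384-well format at low and high arabinose induction. Growth is read as OD600 after 10 h in triplicate.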
# E. coli TESEC Mtb DapB = conditions: compound 0.1 mM
# Experimental: as §2
# [3] = tested on: E. coli TESEC Alr+ wild-type control; conditions: compound 0.1 mM; raw OD600 reference: median of DMSO wells 0.49, cell-free background 0.052
# Experimental: (§3)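 TESEC Mtb Alr E. coli (ΔaraC ΔtolC ΔentC Δalr ΔdadX, arabinose-inducible Mtb Alr) or the Alr+ wild-type control strain, grown in defined M9-fructose medium without D-alanine in 96-well plates with Prestwick library compounds at 0.1 mM and 1% DMSO. Low Alr induction is 0.1 µM arabinose and high induction is 10 mM arabinose.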
# E. coli TESEC Mtb Alr [4] = conditions: compound 0.1 mM; remark: listed apart in the source
# Experimental: as §3
# [5] = arabinose 1000 nM, raw OD600 reference: median of DMSO wells 0.294, cell-free background 0.041
# [6] = arabinose 10000 nM, raw OD600 reference: median of DMSO wells 0.264, cell-free background 0.041
# [7] = arabinose 100000 nM, raw OD600 reference: median of DMSO wells 0.201, cell-free background 0.041
# [8] = arabinose 1000000 nM, raw OD600 reference: median of DMSO wells 0.193, cell-free background 0.041
# [9] = arabinose 10000000 nM, raw OD600 reference: median of DMSO wells 0.146, cell-free background 0.041
# [10] = arabinose induction (level): High, raw OD600 reference: median of DMSO wells 0.331, cell-free background 0.041
# [11] = arabinose induction (level): Low, raw OD600 reference: median of DMSO wells 0.417, cell-free background 0.041
# [12] = arabinose induction (level): High, raw OD600 reference: median of DMSO wells […], cell-free background 0.041
# [13] = arabinose induction (level): Low, raw OD600 reference: median of DMSO wells 0.227, cell-free background 0.041
# [14] = arabinose 100 nM, raw OD600 reference: median of DMSO wells 0.413, cell-free background 0.052
# [15] = arabinose 10000000 nM, raw OD600 reference: median of DMSO wells […], cell-free background 0.052
Structure (SMILES),growth [1],growth (E. coli TESEC Mtb Alr [2]; [5]),growth (E. coli TESEC Mtb Alr [2]; [6]),growth (E. coli TESEC Mtb Alr [2]; [7]),growth (E. coli TESEC Mtb Alr [2]; [8]),growth (E. coli TESEC Mtb Alr [2]; [9]),growth (E. coli TESEC Mtb Asd; [10]),growth (E. coli TESEC Mtb Asd; [11]),growth (E. coli TESEC Mtb DapB; [12]),growth (E. coli TESEC Mtb DapB; [13]),growth [3],growth (E. coli TESEC Mtb Alr [4]; [14]),growth (E. coli TESEC Mtb Alr [4]; [15])
"CC(C)(S)C(N)C(=O)O (racemic) [D,L-Penicillamine]",0.251 ± 0.0054,0.307 ± 0.016,0.2563 ± 0.0018,0.187 ± 0.021,0.187 ± 0.0061,0.146 ± 0.0078,0.307 ± 0.03,0.413 ± 0.018,0.18 ± 0.023,0.205 ± 0.024,0.437 ± 0.0091,0.403 ± 0.0076,0.35 ± 0.014
C=CC1=C(C(=O)O)N2C(=O)[C@@H](NC(=O)/C(=N\OCC(=O)O)c3csc(N)n3)[C@H]2SC1 [Cefixime],0.0395 ± 0.00093,0.0377 ± 0.0006,0.0408 ± 0.00017,0.03693 ± 0.00032,0.0407 ± 0.00045,0.04003 ± 0.00021,0.0679 ± 0.013,0.048 ± 0.004,0.0696 ± 0.022,0.0479 ± 0.0042,0.0448 ± 0.00017,0.0456 ± 0.00035,0.054 ± 0.001
O=C(c1ccc(F)cc1)C1CCN(CCn2c(=O)[nH]c3ccccc3c2=O)CC1 [Ketanserin tartrate hydrate],0.183 ± 0.0037,0.251 ± 0.0083,0.27 ± 0.0047,0.221 ± 0.033,0.132 ± 0.0046,0.17 ± 0.0079,0.243 ± 0.075,0.393 ± 0.039,0.203 ± 0.02,0.251 ± 0.056,0.491 ± 0.043,0.407 ± 0.011,0.2801 ± 0.002
Cc1nc2n(c(=O)c1CCN1CCC(c3noc4cc(F)ccc34)CC1)CCCC2 [Risperidone],0.237 ± 0.0077,0.305 ± 0.007,0.269 ± 0.014,0.175 ± 0.016,0.18 ± 0.0097,0.146 ± 0.0055,0.183 ± 0.032,0.315 ± 0.073,0.201 ± 0.024,0.261 ± 0.019,0.47 ± 0.027,0.397 ± 0.014,0.305 ± 0.023
CN(C)CCCO[C@@H]1[C@H]2OC(C)(C)O[C@H]2O[C@@H]1[C@H](O)CO [Amiprilose hydrochloride],0.23 ± 0.012,0.304 ± 0.024,0.262 ± 0.0085,0.196 ± 0.0086,0.185 ± 0.0074,0.137 ± 0.003,0.411 ± 0.073,0.385 ± 0.076,0.199 ± 0.017,0.269 ± 0.046,0.613 ± 0.04,0.405 ± 0.013,0.337 ± 0.022
CCN(CC)CCOC(=O)c1ccc(N)cc1 [Procaine hydrochloride],0.254 ± 0.0063,0.254 ± 0.065,0.273 ± 0.0077,0.2 ± 0.034,0.193 ± 0.0097,0.146 ± 0.0049,0.339 ± 0.035,0.384 ± 0.038,0.203 ± 0.026,0.251 ± 0.046,0.52 ± 0.05,0.412 ± 0.0056,0.259 ± 0.17
CCCCCN(CCCCC)C(=O)C(CCC(=O)O)NC(=O)c1ccc(Cl)c(Cl)c1 (stereo not drawn) [Lorglumide sodium salt],0.152 ± 0.0035,0.158 ± 0.01,0.114 ± 0.0014,0.158 ± 0.0084,0.0691 ± 0.00087,0.125 ± 0.0012,0.194 ± 0.019,0.162 ± 0.0069,0.153 ± 0.015,0.243 ± 0.015,0.104 ± 0.002,0.302 ± 0.17,0.161 ± 0.025
CC(=O)Nc1ccc(CC(=O)O)cc1 [Actarit],0.2349 ± 0.00093,0.291 ± 0.024,0.259 ± 0.0053,0.198 ± 0.015,0.217 ± 0.0053,0.136 ± 0.0042,0.291 ± 0.009,0.311 ± 0.097,0.183 ± 0.017,0.203 ± 0.025,0.574 ± 0.11,0.412 ± 0.011,0.342 ± 0.015
CC(N)C12CC3CC(CC(C3)C1)C2 (stereo not drawn) [Rimantadine Hydrochloride],0.228 ± 0.0089,0.293 ± 0.0047,0.2629 ± 0.0005,0.207 ± 0.025,0.18 ± 0.0024,0.151 ± 0.006,0.209 ± 0.019,0.497 ± 0.07,0.195 ± 0.021,0.232 ± 0.025,0.583 ± 0.077,0.407 ± 0.009,0.345 ± 0.011
CC[C@H](C)C(=O)O[C@H]1C[C@@H](C)C=C2C=C[C@H](C)[C@H](CC[C@@H]3C[C@@H](O)CC(=O)O3)[C@H]21 [Lovastatin],0.256 ± 0.0052,0.307 ± 0.01,0.0518 ± 0.002,0.21 ± 0.017,0.0567 ± 0.013,0.139 ± 0.0042,0.276 ± 0.026,0.35 ± 0.065,0.163 ± 0.018,0.192 ± 0.023,0.473 ± 0.043,0.43 ± 0.018,0.148 ± 0.042
CC(=O)OCC(=O)NCCCOc1cccc(CN2CCCCC2)c1 [Roxatidine Acetate HCl],0.241 ± 0.013,0.302 ± 0.0074,0.265 ± 0.008,0.212 ± 0.024,0.186 ± 0.0084,0.139 ± 0.0026,0.29 ± 0.046,0.389 ± 0.023,0.185 ± 0.016,0.186 ± 0.0097,0.673 ± 0.062,0.408 ± 0.0076,0.3569 ± 0.0035
Nc1ccc(S(N)(=O)=O)cc1 [Sulfanilamide],0.249 ± 0.008,0.302 ± 0.011,0.2715 ± 0.0023,0.248 ± 0.014,0.205 ± 0.0051,0.142 ± 0.0052,0.318 ± 0.027,0.446 ± 0.0081,0.217 ± 0.022,0.263 ± 0.038,0.507 ± 0.044,0.388 ± 0.033,0.386 ± 0.0053
CCCOc1ccccc1-c1nc2[nH]nnc2c(=O)[nH]1 [Zaprinast],0.205 ± 0.0049,0.229 ± 0.0072,0.257 ± 0.0057,0.162 ± 0.016,0.173 ± 0.0024,0.138 ± 0.0042,0.268 ± 0.029,0.313 ± 0.046,0.191 ± 0.0075,0.199 ± 0.024,0.507 ± 0.057,0.396 ± 0.0084,0.289 ± 0.0088
CN1CCN(CCCN2c3ccccc3Sc3ccc(C(F)(F)F)cc32)CC1 [Trifluoperazine dihydrochloride],0.0402,0.03983 ± 0.00032,0.03903 ± 0.00012,0.04003 ± 5.8e-05,0.03933 ± 5.8e-05,0.0403 ± 0.0001,0.0513 ± 0.00026,0.054 ± 0.0007,0.04873 ± 0.00025,0.171 ± 0.11,0.04767 ± 0.00035,0.26 ± 0.19,0.0509 ± 0.00026
CCn1cc(C(=O)O)c(=O)c2cc(F)c(N3CCNC(C)C3)c(F)c21 (stereo not drawn) [Lomefloxacin hydrochloride],0.04153 ± 0.0004,0.0411 ± 0.00064,0.03993 ± 0.00021,0.0417 ± 0.00042,0.03983 ± 0.00025,0.04157 ± 0.00015,0.04757 ± 0.00021,0.0494 ± 0.0013,0.0491 ± 0.0012,0.0483 ± 0.0006,0.0513 ± 0.0014,0.0534 ± 0.0016,0.0512 ± 0.0011
CO/N=C(\C(=O)N[C@@H]1C(=O)N2C(C(=O)O)=C(C[N+]3(C)CCCC3)CS[C@H]12)c1csc(N)n1 [Cefepime hydrochloride],0.0426 ± 0.00078,0.0381 ± 0.00085,0.0472 ± 0.0016,0.03857 ± 0.00031,0.0612 ± 0.0025,0.048 ± 0.00053,0.197 ± 0.017,0.188 ± 0.012,0.182 ± 0.0028,0.173 ± 0.011,0.0488 ± 0.0038,0.0455 ± 0.00017,0.0731 ± 0.0077
